Measurements as given in PubChem BioAssay (EPA / NIEHS).
Activity calls are given as the source filed them. How the source made its calls: active means hit-call score of the fitted dose curve at least 0.9, where 1 is the maximum; inactive means score below 0.9.

Target: Hypoxia-inducible factor 1-alpha (Homo sapiens) (UniProt Q16665)
Test: ATG_HIF1a_CIS: Attagene CIS-FACTORIAL HepG2 Assay for human Hypoxia Inducible Factor 1 (HIF1A) (AID 2282951)
Details: HepG2 Attagene cis-factorial HIF1a reporter transcription; actives raise or lower the signal
Outline: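 RT-PCR/capillary electrophoresis fluorescence readout of reporter transcripts from endogenous-TF-driven cis elements in transfected HepG2 cells, 24 h exposure; activity fitted in both directions against DMSO controls.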

Hypoxia-inducible factor 1-alpha (Homo sapiens), sequence (Q16665 whole entry, looked up): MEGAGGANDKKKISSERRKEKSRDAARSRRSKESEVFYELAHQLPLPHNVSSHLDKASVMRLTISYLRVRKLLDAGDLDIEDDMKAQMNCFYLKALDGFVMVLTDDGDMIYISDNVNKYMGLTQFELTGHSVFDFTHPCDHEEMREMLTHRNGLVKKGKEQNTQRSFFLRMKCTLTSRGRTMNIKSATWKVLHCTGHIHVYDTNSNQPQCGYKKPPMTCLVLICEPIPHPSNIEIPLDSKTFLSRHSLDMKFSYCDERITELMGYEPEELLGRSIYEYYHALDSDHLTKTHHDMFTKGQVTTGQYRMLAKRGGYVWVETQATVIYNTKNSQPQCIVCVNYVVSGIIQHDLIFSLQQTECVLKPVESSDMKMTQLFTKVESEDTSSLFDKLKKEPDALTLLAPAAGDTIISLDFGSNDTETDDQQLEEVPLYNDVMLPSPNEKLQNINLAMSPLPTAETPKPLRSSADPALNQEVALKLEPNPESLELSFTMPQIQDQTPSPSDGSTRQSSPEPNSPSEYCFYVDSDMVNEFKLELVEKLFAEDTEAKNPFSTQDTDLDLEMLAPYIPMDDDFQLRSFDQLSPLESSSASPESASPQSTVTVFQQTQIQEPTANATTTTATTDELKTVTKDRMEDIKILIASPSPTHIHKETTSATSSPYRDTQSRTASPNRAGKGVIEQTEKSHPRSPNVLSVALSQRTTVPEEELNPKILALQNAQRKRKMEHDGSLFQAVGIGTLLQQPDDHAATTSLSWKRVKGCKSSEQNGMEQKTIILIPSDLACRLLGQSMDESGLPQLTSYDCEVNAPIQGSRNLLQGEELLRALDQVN

outcome, inactive:
c1ccc2occc2c1, O=C1CCCCC1, Cc1ccc(C(C)(C)C)c(O)c1, Nc1nc(=S)c2[nH]cnc2[nH]1, CO[C@@H]1COCC[C@@H]1N[C@@H]1CC[C@@](C(=O)N2CCc3ncc(C(F)(F)F)cc3C2)(C(C)C)C1, CCCCCCCCCCCCCCCCO, CC(=O)OC1CC(C)OC(C)O1 (stereo not drawn), CC1(C)C(=O)NC(=O)N1CO, CC(C)(O)c1ccc(CNC(=O)c2cccnc2Oc2ccc(F)cc2)cc1, CCCC(=O)O, O=C(O)c1cccnc1, COC(=O)CCC(=O)OC, C#CC(O)C(CC)CCCC (stereo not drawn), NCCOCCOCCN, NC=O, O=C(O)c1[nH]n(-c2ccc(S(=O)(=O)O)cc2)c(=O)c1N=Nc1ccc(S(=O)(=O)O)cc1, CCCCCCCCCCCCCCOS(=O)(=O)O, Cc1c(C)c2c(c(C)c1O)CCC(C)(COc1ccc(CC3SC(=O)NC3=O)cc1)O2 (stereo not drawn), CC1=C(C)S(=O)(=O)CCS1(=O)=O, O=C1O[C@H]([C@H](O)CO)C(O)=C1O, CCc1cc(C2=C(C(=O)O)N(c3ccccc3C(F)(F)F)S(=O)(=O)c3ccccc32)cc2c1OCO2, OCC(CO)n1cnc(-c2ccc(F)cc2)c1-c1ccnc(Oc2ccccc2)n1, CC(C)COC(=O)CCCCC(=O)OCC(C)C
